Screening results deposited in PubChem BioAssay by National Center for Advancing Translational Sciences (NCATS).
Most compounds without a hit are left out; they make up all but 12% or so of the library.
L3MBTL1 block = blocks human L3MBTL1. Q9Y468. AlphaScreen L3MBTL1–H3K9me1 peptide binding. Potency, µM (titrated, usually from 57.1 µM), for inactives: at the top dose activity, negative = inhibition, hits mostly inhibitors. 230,000 tested, 0.66% active. AID 485360; also: % is scaled to controls: 0 for no effect and ±100 for the full control effect; nearly all actives have a fitted effect of over 60% in size
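First, the protein-peptide complex forms for 30 min at room temperature (L3MBTL1 50 nM, biotinylated H3K9me1 peptide 75 nM). Next, compounds are pin-transferred and incubated 30 min. Finally, AlphaScreen beads are added and read after 30 min.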
HP1b chromo inh = HP1-beta chromodomain-methylated histone interaction inhibition; P83916; AlphaScreen HP1-beta / biotin-H3K9me3 peptide binding; 390,000 tested, 0.56% active; Potency, µM (top dose mostly 114 µM), without a hit: top-dose activity change, negative = inhibition, hits mostly inhibitors; AID 540317; also: nearly all actives have a fitted effect of over 70% in size
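Compound inhibition of the preformed complex between 50 nM HP1-beta and 50 nM biotinylated H3K9me3 peptide was read by AlphaScreen. Buffer was PBS pH 7.4 with 0.01% Tween-20. Incubations ran 30 min at room temperature, with 10 ug/mL donor/acceptor beads.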
JMJD2A Tudor inh = blocks the human JMJD2A Tudor domain; 390,000 tested, 4.4% active; O75164; AlphaScreen JMJD2A-Tudor / H3K4me3 peptide binding; Potency, µM (doses to about 114 µM), for the others: at the top dose activity change, negative = inhibition, usual class: inhibitors; also: % is scaled to controls: 0 for no effect and ±100 for the full control effect; nearly all actives have a fitted effect of over 50% in size
G9a inh = G9a (human) methyltransferase inhibition | Q96KQ7 | G9a H3K9 monomethylation, AlphaScreen, 2 h | Potency, µM (highest dose often 102 µM), without a hit: at the top dose activity, negative = inhibition, hits mostly inhibitors | 350,000 tested, 8.8% active | AID 504332; also: % is scaled to controls: 0 for no effect and ±100 for the full control effect; nearly all actives have a fitted effect of over 75% in size
Target sequence (Q96KQ7 913-1193 limits assumed): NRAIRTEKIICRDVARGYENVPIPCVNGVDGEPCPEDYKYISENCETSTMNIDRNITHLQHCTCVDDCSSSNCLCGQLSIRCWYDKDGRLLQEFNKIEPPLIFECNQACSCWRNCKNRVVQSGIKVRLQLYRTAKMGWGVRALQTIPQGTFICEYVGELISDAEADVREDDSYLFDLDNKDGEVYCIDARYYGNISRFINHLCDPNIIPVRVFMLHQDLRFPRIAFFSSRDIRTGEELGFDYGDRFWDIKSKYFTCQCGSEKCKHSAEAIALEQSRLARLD
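Methyltransferase reactions run at room temperature for 2 h (20 nM enzyme, 500 nM biotin-H3K9 peptide, 20 uM SAM) after a 15 min compound preincubation; product detected by AlphaScreen beads and anti-H3K9me1 antibody.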
Sfp inh = blocks B. subtilis Sfp PPTase activity | Biochemical Sfp PPTase activity, qHTS | Q9F4F7 | AID 1490 | Potency, µM, for the others: largest response in the series, negative = inhibition, most hits filed as inhibitors | 310,000 tested, 3.5% active;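 also: the enzyme is Sfp with the accession as filed and its product quenches rhodamine fluorescence; 0% = enzyme reaction without inhibitor and -100% = no enzyme wells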
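Compounds were incubated with enzyme (final 15 nM) for 15 min at room temperature before substrate addition started the reaction. Fluorescence at 525 nm excitation, 598 nm emission was recorded immediately and after 30 minutes.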
BAZ2B block = blocks human BAZ2B; AlphaScreen BAZ2B-H3K14Ac peptide displacement; Potency, µM (series often up to 114 µM), without a hit: at the highest dose activity change, negative = inhibition, usual class: inhibitors; AID 504333; 360,000 tested, 4.4% active; Q9UIF8; also: % is scaled to controls: 0 for no effect and ±100 for the full control effect; nearly all actives have a fitted effect of over 60% in size
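BAZ2B 50 nM plus b-H3(5-23)K14Ac 50 nM, PBS pH 7.4/0.01% Tween-20, 30 min RT; compound added (max 110 uM), 30 min RT; streptavidin donor/Ni-chelate acceptor beads 10 ug/mL final, 20 min dark; AlphaScreen read.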
Starred values were filed as active, the others as inactive; ? = inconclusive; / = no result given; [ ] = dose if it differs, or a comment. Calls follow the shape of the dose curve; as a rule, active = well fitted curve in the direction sought with a large enough effect; inconclusive = small, poorly fitted or top-dose-only effect, or another doubt; inactive = no such curve, though single readings can be large; an effect the other way counts as inactive or inconclusive. Potency is read from the fitted curve at half-maximal effect.

SMILES	L3MBTL1 block	HP1b chromo inh	JMJD2A Tudor inh	G9a inh	Sfp inh	BAZ2B block
Cc1cc(C)c2oc(-c3ccc(C)c(NC(=S)NC(=O)/C=C/c4ccco4)c3)nc2c1	-4.0%	5.6%	-29.0%	-44.0%[59 µM]	39.8µM*	-29.5%
COC(=O)c1sc(SC)c(S(=O)(=O)C(C)C)c1N/N=C(\C#N)C(=O)c1ccccc1	-14.8%	-14.3%	?	44.7µM*	14.1%	-29.0%
COc1ccc(/C(C)=N/N=C(\C)c2ccc(OC)cc2OC)c(OC)c1	5.6%	8.2%	-9.1%	9.1%[59 µM]	3.2%	-0.2%
CC1=CC(C#N)(C#N)C(C#N)(C#N)C(c2ccccc2)N1 (stereo not given)	?	/	/	?	-11.1%	35.5µM*
CCc1nnc(SCc2nc(-c3ccccc3Cl)oc2C)c2cc3sc(C)cc3n12	/	23.7%	-10.3%	-19.2%[59 µM]	/	-31.1%
